# Values joined by “and” are separate entries in the source; they are usually repeats but may differ in a detail not shown here. Equal entries are not always repeated. Records with an inconclusive call do not appear. Entries that show only a call come without a potency. Active and inactive are the calls of the source. Unless noted, calls come from the whole dose curve; as a rule, active = well fitted curve in the direction sought with a large enough effect in the repeat runs; inconclusive = weak or mixed curves; inactive = no such curve, though single readings can be large; an effect the other way counts as inactive or inconclusive.
# Key:
# [1] = qHTS assay to identify small molecule antagonists of the glucocorticoid receptor (GR) signaling pathway - cell viability counter screen (AID 720693); note: nearly all actives have a fitted effect of over 55% in size
# [2] = qHTS assay for identifying genotoxic compounds that show differential cytotoxicity against isogenic chicken DT40 cell lines with known DNA damage response pathways - wild type cell line (AID 743012); note: nearly all actives have a fitted effect of over 60% in size; note: potency is the fitted concentration of half-maximal effect
# Outline: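 First, wild type DT40 cells were plated at 300 per well and equilibrated about 0.5 h at 37 C/5% CO2. Next, compounds in DMSO were added and exposure lasted 40 h. Finally, CellTiter-Glo was added for 30 min at room temperature and luminescence recorded.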
# [3] = qHTS assay for identifying genotoxic compounds that show differential cytotoxicity against isogenic chicken DT40 cell lines with known DNA damage response pathways - Rev3 mutant cell line (AID 743014); note: nearly all actives have a fitted effect of over 55% in size; note: potency is the fitted concentration of half-maximal effect
# [4] = qHTS assay to identify small molecule antagonists of the androgen receptor (AR) signaling pathway - cell viability counter screen (AID 743033; note: nearly all actives have a fitted effect of over 45% in size)
# [5] = target: Androgen receptor (Homo sapiens) (UniProt P10275); test: qHTS assay to identify small molecule antagonists of the androgen receptor (AR) signaling pathway (AID 743035; active = well fitted inhibition curve with a large enough effect in the signal ratio in the repeat runs, not every such curve was filed as active; the % refers to the signal ratio)
# Outline: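 Beta-lactamase FRET read (2 h RT incubation with LiveBLAzer B/G) following 16 h of compound plus R1881 treatment of AR-UAS-bla HEK293 cells, which had been pre-incubated 4 h at 37C.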
# [6] = target: Androgen receptor (Homo sapiens) (UniProt P10275); test: qHTS assay to identify small molecule agonists of the androgen receptor (AR) signaling pathway (AID 743036; active = well fitted activation curve with a large enough effect in the signal ratio in the repeat runs, with a control signal flat, not every such curve was filed as active; the % refers to the signal ratio)
# Outline: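 Beta-lactamase under UAS control, stably integrated in HEK293 GripTite cells, reports receptor activation. After 16 h compound treatment, cells received FRET substrate for 2 h at room temperature before fluorescence reading.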
# [7] = target: Androgen receptor (Homo sapiens) (UniProt P10275); test: qHTS assay to identify small molecule agonists of the androgen receptor (AR) signaling pathway using the MDA cell line (AID 743040; note: nearly all actives have a fitted effect of over 20% in size)
# Outline: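 Human breast carcinoma MDA-kb2 reporter cells (MMTV-luc, AR/GR elements) were treated for 16 h at 37C in 0% CO2 following a 5 h settling period. Signal was quantified by ONE-Glo luminescence.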
# [8] = qHTS assay to identify small molecule antagonists of the androgen receptor (AR) signaling pathway using the MDA cell line - cell viability counter screen (AID 743041; note: nearly all actives have a fitted effect of over 45% in size)
# Outline: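 Same-well cytotoxicity was assessed by CellTiter-Fluor in MDA-kb2 AR-luc cells after 16 h of compound treatment under R1881 agonism.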
# [9] = target: Androgen receptor (Homo sapiens) (UniProt P10275); test: qHTS assay to identify small molecule antagonists of the androgen receptor (AR) signaling pathway using the MDA cell line (AID 743042; note: nearly all actives have a fitted effect of over 55% in size)
# Outline: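 MDA-kb2 breast carcinoma cells carrying MMTV-luciferase (AR/GR responsive) were co-treated with compounds and the agonist R1881 for 16 h at 37C. Inhibition read as ONE-Glo luminescence; CellTiter-Fluor fluorescence measured in parallel for cytotoxicity.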
# [10] = qHTS assay for identifying genotoxic compounds that show differential cytotoxicity against isogenic chicken DT40 cell lines with known DNA damage response pathways - Rad54/Ku70 mutant cell line (AID 743015); note: nearly all actives have a fitted effect of over 60% in size; note: potency is the fitted concentration of half-maximal effect
# Androgen receptor (Homo sapiens), sequence (P10275 whole entry, looked up): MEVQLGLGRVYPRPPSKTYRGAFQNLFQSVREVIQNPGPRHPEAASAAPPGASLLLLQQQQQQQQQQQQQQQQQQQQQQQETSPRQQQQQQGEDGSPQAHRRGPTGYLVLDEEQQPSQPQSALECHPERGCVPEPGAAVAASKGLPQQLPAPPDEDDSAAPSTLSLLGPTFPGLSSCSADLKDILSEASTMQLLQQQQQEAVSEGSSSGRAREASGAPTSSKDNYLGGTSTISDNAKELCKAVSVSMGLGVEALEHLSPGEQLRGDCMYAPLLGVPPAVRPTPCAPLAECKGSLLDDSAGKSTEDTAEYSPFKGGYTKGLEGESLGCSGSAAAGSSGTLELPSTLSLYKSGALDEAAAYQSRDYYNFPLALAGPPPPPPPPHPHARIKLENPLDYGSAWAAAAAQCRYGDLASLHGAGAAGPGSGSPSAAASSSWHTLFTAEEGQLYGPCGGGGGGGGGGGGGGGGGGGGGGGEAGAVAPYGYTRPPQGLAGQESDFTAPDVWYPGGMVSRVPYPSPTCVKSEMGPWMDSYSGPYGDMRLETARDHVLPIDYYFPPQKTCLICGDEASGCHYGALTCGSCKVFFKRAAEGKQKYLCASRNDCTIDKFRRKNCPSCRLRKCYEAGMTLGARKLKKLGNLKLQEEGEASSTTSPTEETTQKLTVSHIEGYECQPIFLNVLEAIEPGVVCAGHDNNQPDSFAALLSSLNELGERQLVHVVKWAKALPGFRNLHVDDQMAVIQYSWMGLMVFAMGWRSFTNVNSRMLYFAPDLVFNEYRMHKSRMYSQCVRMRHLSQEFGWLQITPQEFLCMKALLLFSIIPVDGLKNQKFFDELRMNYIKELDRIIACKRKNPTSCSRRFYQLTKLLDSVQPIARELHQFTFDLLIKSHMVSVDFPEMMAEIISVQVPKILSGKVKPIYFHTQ
Structure (SMILES),outcome [1],Potency [2],Potency [3],outcome [4],Potency [5],outcome [6],Potency [7],Potency [8],outcome [9],Potency [10]
CN1[C@@H]2CC[C@H]1CC(NC(=O)n1c(=O)[nH]c3ccccc31)C2 (some centres not stated),inactive,inactive,inactive,inactive,inactive,inactive,inactive,inactive,inactive,
COC(=O)CCCC(=O)O,inactive,inactive,inactive,inactive,,,,inactive,,
COc1cc(O)cc(O)c1,inactive,inactive,inactive,inactive,,,,inactive,,inactive
NCC[C@H](O)C(=O)N[C@@H]1C[C@H](N)[C@@H](O[C@H]2O[C@H](CN)[C@@H](O)[C@H](O)[C@H]2O)[C@H](O)[C@H]1O[C@H]1O[C@H](CO)[C@@H](O)[C@H](N)[C@H]1O,inactive,inactive,inactive,inactive,inactive,inactive,inactive,inactive,inactive,
CCc1cc(S(=O)(=O)O)c2cc(C(C)C)cccc1-2,inactive,inactive,inactive,inactive,,,,inactive,,inactive
O=C(O)CCNC(=O)c1ccc(N=Nc2ccc(O)c(C(=O)O)c2)cc1,inactive,inactive,inactive,inactive,,,,inactive,,inactive
CC(C)c1cccc(C(C)C)c1N,inactive,inactive,inactive,inactive,,,,inactive,,inactive
CC1(C)SC(C)(C)SC(C)(C)S1,inactive,inactive,inactive,inactive,inactive,inactive,inactive,inactive,inactive,
CN(C)CCOC(c1ccc(Cl)cc1)c1ccccn1 (configuration not stated),inactive,inactive,inactive,inactive,,,,inactive,,inactive
CC/C=C\C#N,inactive,inactive,inactive,inactive,,,,inactive,,inactive
CCCCCCCCCCCCCCCCCC(=O)OCCCCCCCCCCCCCC(C)C,inactive,inactive,inactive,inactive,,,,inactive,,
CCCCCCC(CCCCCCCCCCC(=O)OCC(COC(C)=O)OC(C)=O)OC(C)=O (configuration not stated),inactive,inactive,inactive,inactive,,,,inactive,,inactive
O=C(O)C(O)[C@H](O)[C@@H](O)[C@H](O)[C@H](O)CO (some centres not stated),inactive,inactive,inactive,inactive,,,,inactive,,inactive
CC(C)=CCC/C(C)=C/C(=O)O,inactive,inactive,inactive,inactive,,,,inactive,,inactive
CCCc1ccc(N)cc1,inactive,inactive,inactive,inactive,,,,inactive,,inactive
CCN(CC)C(=O)c1ccc(O)c(OC)c1,inactive,inactive,inactive,inactive,,,,inactive,,
Cc1nccn1CC1CCc2c(c3ccccc3n2C)C1=O (configuration not stated),inactive,inactive,,inactive,,,,inactive,,inactive
CCCCC1CCCCC(=O)O1 (configuration not stated),inactive,inactive,,inactive,,,,inactive,,inactive
C=C(C)[C@@H]1CCC2=CC(=O)C[C@@H](C)[C@]2(C)C1,inactive,inactive,,inactive,,,,inactive,,inactive
C=C(C)C(=O)OCCCCCCCCCCCCCCCCCC,inactive,inactive,,inactive,,,,inactive,,inactive
CCCCCN(CCCCC)C(=O)C(CCC(=O)O)NC(=O)c1ccc(Cl)c(Cl)c1 (configuration not stated),inactive,inactive,,inactive,,inactive,inactive,inactive,inactive,inactive
COc1cccc(Br)c1,inactive,inactive,,inactive,inactive,inactive,inactive,inactive,inactive,inactive

Structure (SMILES),outcome [1],Potency [2],Potency [3],outcome [4],Potency [5],outcome [6],Potency [7],Potency [8],outcome [9],Potency [10]
CO[Si](CCCNCCC[Si](OC)(OC)OC)(OC)OC,inactive,inactive,inactive,inactive,,,,inactive,,
NS(=O)(=O)c1cc2c(cc1Cl)NC(CSCc1ccccc1)=NS2(=O)=O,inactive,inactive,,,,,,inactive,,inactive
CCCCCCCCCCC1CO1 (configuration not stated),inactive,61.1 µM (active),68.6 µM (active),inactive,,,,inactive,,
CC(C)CCCC(C)CCCC(C)CCCCC(C)CCCC(C)CCCC(C)C (configuration not stated),inactive,inactive,inactive,inactive,,,,inactive,,
COC(=O)CCCCCCCCC(=O)OC,inactive,inactive,inactive,inactive,,,,inactive,,
Cn1cnc2c(=O)[nH]c(N)nc21,inactive,inactive,,inactive,,,,inactive,,61.3 µM (active)
O=C(O)/C=C/c1ccc(Cn2ccnc2)cc1,inactive,inactive,,inactive,,,,inactive,,inactive
COC(=O)C1=C(C)NC(C)=C(C(=O)OCC(C)=O)C1c1ccccc1[N+](=O)[O-] (configuration not stated),inactive,5.96 µM (active),,,,,,,,10.6 µM (active)
NCCN1CCNC1=O,inactive,inactive,,inactive,,,,inactive,,inactive
NC(=O)CCCCC1CCSS1 (configuration not stated),inactive,inactive,,inactive,,,,inactive,,inactive
CC(C=O)Cc1ccc(C(C)C)cc1 (configuration not stated),inactive,inactive,,inactive,,,,inactive,,inactive
CCC(=O)c1cccc(Cl)c1,inactive,inactive,,inactive,,,,inactive,,inactive
COc1cccc(OC)c1,inactive,inactive,inactive,inactive,,,,inactive,,
COC(C(=O)O)c1ccccc1 (configuration not stated),inactive,inactive,,inactive,,,,inactive,,inactive
Cc1c(C)n(CCN(C)C)c2ccc(C(=O)OCCN(C)C)cc12,inactive,11.9 µM (active),,inactive,,,,inactive,,13.3 µM (active)
O=C(O)Cc1cc(I)c(Oc2cc(I)c(O)c(I)c2)c(I)c1,inactive,inactive,inactive,inactive,,,,inactive,,
Oc1cc(O)c2c(c1)O[C@H](c1ccc(O)c(O)c1)[C@H](O)C2,inactive,inactive,,inactive,,,,inactive,,inactive
COC(=O)c1ccc(C(=O)OC)c(C(=O)OC)c1,inactive,inactive,inactive,inactive,,,,inactive,,
O=C1C(CCS(=O)c2ccccc2)C(=O)N(c2ccccc2)N1c1ccccc1 (configuration not stated),inactive,inactive,,inactive,,,,inactive,,inactive
C[C@H]1O[C@@H](n2cc(F)c(=O)[nH]c2=O)[C@H](O)[C@@H]1O,inactive,21.1 µM (active),,,,,,inactive,,23.7 µM (active)
C=CC(=O)OCCCCCC,inactive,inactive,inactive,inactive,,,,inactive,,
CC(=O)O[C@H](CC(=O)[O-])C[N+](C)(C)C,inactive,inactive,,inactive,,,,inactive,,inactive

Structure (SMILES),outcome [1],Potency [2],Potency [3],outcome [4],Potency [5],outcome [6],Potency [7],Potency [8],outcome [9],Potency [10]
CCN1CCCC1CNC(=O)c1cc(S(N)(=O)=O)ccc1OC (configuration not stated),inactive,inactive,,inactive,inactive,inactive,inactive,inactive,inactive,inactive
CCCC(C)C(=O)O (configuration not stated),inactive,inactive,,inactive,,,,inactive,,inactive
NC(=O)c1c(Cl)cccc1Cl,inactive,inactive,inactive,inactive,,,,inactive,,
OC[C@H]1O[C@@H]2O[C@H]3[C@H](O)[C@@H](O)[C@@H](O[C@H]4[C@H](O)[C@@H](O)[C@@H](O[C@H]5[C@H](O)[C@@H](O)[C@@H](O[C@H]6[C@H](O)[C@@H](O)[C@@H](O[C@H]7[C@H](O)[C@@H](O)[C@@H](O[C@H]8[C@H](O)[C@@H](O)[C@@H](O[C@H]9[C@H](O)[C@@H](O)[C@@H](O[C@H]1[C@H](O)[C@H]2O)O[C@@H]9CO)O[C@@H]8CO)O[C@@H]7CO)O[C@@H]6CO)O[C@@H]5CO)O[C@@H]4CO)O[C@@H]3CO,inactive,inactive,,inactive,,,,inactive,,inactive
NC(=O)Nc1nc2ccccc2[nH]1,inactive,inactive,,inactive,,,,inactive,,inactive
N#CCc1ccccc1[N+](=O)[O-],inactive,inactive,inactive,inactive,,,,inactive,,
Nc1cc(C(Cl)=C(Cl)Cl)c(S(N)(=O)=O)cc1S(N)(=O)=O,inactive,inactive,inactive,inactive,,,,inactive,,
NCCNC(=O)c1ccc(Cl)cn1,inactive,inactive,,inactive,,,,inactive,,inactive
C#CC(O)CCCCC (configuration not stated),inactive,,inactive,inactive,,,,inactive,,inactive
Cc1ccccc1C(=O)O,inactive,,inactive,inactive,,,,inactive,,inactive
Nc1nc(F)nc2c1ncn2[C@@H]1O[C@H](CO)[C@@H](O)[C@@H]1O,inactive,,596 nM (active) and 1.88 µM (active),inactive,,,,inactive,,1.33 µM (active) and 2.66 µM (active)
C/C=C1\C(=O)C[C@H]2[C@@H]3CCC4=CC(=O)CC[C@]4(C)[C@H]3CC[C@]12C,inactive,,10.7 µM (active),,,,,inactive,,13.4 µM (active)
CC(C)CCOC(=O)CC(C)C,inactive,,inactive,inactive,,,,inactive,,
C=CC(=O)N1CCOCC1,inactive,,inactive,inactive,,,,inactive,,inactive
c1ccc2cnncc2c1,inactive,,inactive,inactive,,,,inactive,,inactive
C=C(C)[C@H]1CC=C(C)CC1,inactive,,inactive,inactive,,,,inactive,,inactive
C=C(C)C(=O)NCCCN(C)C,inactive,,inactive,inactive,,,,inactive,,inactive
CC(C)CCCCCCN,inactive,inactive,,inactive,,inactive,inactive,inactive,inactive,
CC(=O)CCc1ccc(O)cc1,inactive,,inactive,inactive,,,,inactive,,inactive
c1ccc(SCCSc2ccccc2)cc1,inactive,,inactive,inactive,inactive,inactive,inactive,inactive,inactive,
Cn1ccc2cc3c(cc21)CCN3C(=O)Nc1cccnc1,inactive,,13.3 µM (active),inactive,,,,inactive,,26.6 µM (active)

# Reference: PubChem BioAssay (Tox21)
